Source: PubChem BioAssay (EPA / NIEHS)
Inconclusive results are not listed. Calls of active or inactive are those of the source. Rule for the calls: active = hit-call score of the fitted dose curve at least 0.9, where 1 is the maximum; inconclusive = response in the unintended direction; inactive = score below 0.9.

Target: bovine Estrogen Receptor (ER), ESR1 (gene 407238) (UniProt P49884)
Assay: NVS_NR_bER: NovaScreen (NVS) Nuclear Receptor Binding Assay for bovine Estrogen Receptor (ER) (AID 2283345);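 note: actives lower the bound radioligand count which means they displace the ER ligand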
Protocol: NVS_NR_bER is a biochemical, single-readout assay that uses extracted gene-proteins from Bovine uterine membranes in a tissue-based cell-free assay. Measurements were taken 18 hours after chemical dosing in a 96-well plate.NVS_NR_bER is one of one assay component(s) measured or calculated from the NVS_NR_bER assay. It is designed to make measurements of radioligand binding, a form of binding reporter, as detected with scintillation counting signals by Lysate-based radiodetection technology.Data from the assay component NVS_NR_bER was analyzed into 1 assay endpoint. This assay endpoint, NVS_NR_bER, was analyzed in the positive analysis fitting direction relative to DMSO as the negative control and baseline of activity. Using a type of binding reporter, loss-of-signal activity can be used to understand changes in the binding as they relate to the gene ESR1. Furthermore, this assay endpoint can be referred to as a primary readout, because the performed assay has only produced 1 assay endpoint. To generalize the intended target to other relatable targets, this assay endpoint is annotated to the nuclear receptor intended target family, where the subfamily is steroidal.
Binding assays used specific radioligands (tritiated, iodinated) with non-radioactive competitive displacement ligands in agonist or antagonist protocols (as indicated) and various reference compounds and inhibitors to titrate specific binding to receptors and transporters. Most enzyme assays (CYPs, kinases, phosphatases, proteases, HDACs) used recombinant protein and specific substrates (fluorescence mostly, some colorimetric and radioactive) and inhibitors, followed by a biochemical separation of substrate and product. All assays for the biochemical HTS were initially run in duplicate at a single concentration (10 uM for CYP450 assays and 25 uM for all others). […] Each assay was run with positive and negative controls, and concurrent controls on every plate. The follow-up (secondary) screen tested active chemical-pairs in concentration series, as well as a few additional assays not tested in the primary screen, some selected negative inactives, and several cases re-run in the concentration series for confirmatory purposes.

bovine Estrogen Receptor (ER), ESR1 (gene 407238), sequence (P49884 whole entry, looked up): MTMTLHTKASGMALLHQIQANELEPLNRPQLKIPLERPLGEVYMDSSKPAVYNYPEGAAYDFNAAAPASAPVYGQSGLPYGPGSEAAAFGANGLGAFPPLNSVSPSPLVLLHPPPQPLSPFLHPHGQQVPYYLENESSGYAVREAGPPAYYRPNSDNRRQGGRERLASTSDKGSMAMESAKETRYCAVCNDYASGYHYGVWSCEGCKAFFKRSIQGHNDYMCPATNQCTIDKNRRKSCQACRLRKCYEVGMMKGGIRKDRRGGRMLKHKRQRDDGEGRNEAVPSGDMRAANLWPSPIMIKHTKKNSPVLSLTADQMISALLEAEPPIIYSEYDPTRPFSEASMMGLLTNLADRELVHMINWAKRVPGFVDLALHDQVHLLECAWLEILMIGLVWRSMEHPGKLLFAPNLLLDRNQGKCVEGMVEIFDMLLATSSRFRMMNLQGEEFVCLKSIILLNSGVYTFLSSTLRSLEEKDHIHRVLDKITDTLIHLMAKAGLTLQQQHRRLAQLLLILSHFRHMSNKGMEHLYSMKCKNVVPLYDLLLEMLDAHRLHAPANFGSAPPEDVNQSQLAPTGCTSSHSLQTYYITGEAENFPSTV

SMILES | outcome | AC50
CC(Oc1ccc(Oc2ncc(C(F)(F)F)cc2Cl)cc1)C(=O)O (centres undefined) | inactive | –
c1ccc(P(c2ccccc2)c2ccccc2)cc1 | inactive | –
COP(=S)(NC(C)C)Oc1ccc(C)cc1[N+](=O)[O-] (centres undefined) | – | 9.3 µM (active)
COc1cc(OC)c(OC)cc1C=O | inactive | –
O=C(O)c1cc[c]([Hg][Cl])cc1 | inactive | –
O=[N+]([O-])c1cc(C(F)(F)F)c(Cl)c([N+](=O)[O-])c1Cl | inactive | –
c1coc(-c2nc3ccccc3[nH]2)c1 | inactive | –
CCOP(=S)(OCC)Oc1cnc2ccccc2n1 | inactive | –
C=CC(=O)OCCCCO | inactive | –
CCOP(=O)(Sc1ccccc1)Sc1ccccc1 | inactive | –
COP(=O)(OC)Oc1ccc([N+](=O)[O-])cc1 | inactive | –
C[C@]12CCC(=O)C(O)=C1CC[C@@H]1[C@@H]2CC[C@]2(C)C(=O)CC[C@@H]12 | inactive | –
O=[N+]([O-])c1ccc(Oc2ccc(C(F)(F)F)cc2[N+](=O)[O-])cc1 | inactive | –
c1cc(OCC2CO2)ccc1Cc1ccc(OCC2CO2)cc1 (centres undefined) | inactive | –
Oc1ccc(C2(c3ccc(O)cc3)c3ccccc3-c3ccccc32)cc1 | inactive | –
N#Cc1sc2c(=O)c3ccccc3c(=O)c=2sc1C#N | – | 9.58 µM (active)
CN(C)C(=O)Nc1cccc(OC(=O)NC(C)(C)C)c1 | inactive | –
[Cd+2].[Cl-].[Cl-] | inactive | –
[Hg+2].[I-].[I-] | inactive | –
IC(I)=C(I)I | inactive | –
OC(c1ccc(F)cc1)(c1cncnc1)c1ccccc1Cl (centres undefined) | inactive | –
COc1ccc(N)cc1N | inactive | –
O=C1C(Cl)=C(Cl)C(=O)C(Cl)=C1Cl | inactive | –
CC(=O)[O][Pb]([c]1ccccc1)([c]1ccccc1)[c]1ccccc1 | inactive | –
